# Laboratory results reported in PubChem BioAssay (NCATS).
# Results filed as inconclusive are left out. A call without a number means that no potency is given here. A number with no mark means an inactive call. Calls of active or inactive are those of the source. Unless noted, calls come from the whole dose curve; as a rule, active = well fitted curve in either direction with a large enough effect (not every such curve was filed as active); inconclusive = small, poorly fitted or top-dose-only effect, or another doubt; inactive = flat fitted curve, though single readings scatter.
# Assay: AP1 Signaling Pathway (AID 357)
# Conditions: ME-180 AP-1-bla reporter, EGF-induced, beta-lactamase ratio, 5 h; series mostly up to 17.2 µM
# Method in brief: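 ME-180 cells with beta-lactamase reporter under AP-1 response element, stimulated with EC50 EGF; compounds tested in titration series, 5 h at 37 °C. CCF4 substrate added 2.5 h at room temperature; 460/530 nm emission ratio gave %activity and AC50.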
row,SMILES,outcome
1,Nc1nc(OCc2ccccc2)c2[nH]cnc2n1,inactive
2,CC(=O)Nc1ccc(O)cc1,inactive
3,Cc1c(OCC(F)(F)F)ccnc1CS(=O)c1nc2ccccc2[nH]1 (centres undefined),inactive
4,N=C(N=C(N)N)N1CCOCC1,inactive
5,O=C(NCC1CCCCN1)c1cc(OCC(F)(F)F)ccc1OCC(F)(F)F (centres undefined),inactive
6,CC(C)Oc1ccc2c(=O)c(-c3ccccc3)coc2c1,inactive
7,Cc1ccc(C)c(OCCCC(C)(C)C(=O)O)c1,inactive
8,COc1ccccc1N1CCN(CCN(C(=O)C2CCCCC2)c2ccccn2)CC1,inactive
9,CC1(C)NC(=O)N(c2ccc([N+](=O)[O-])c(C(F)(F)F)c2)C1=O,inactive
10,c1ccc2[nH]c(-c3cscn3)nc2c1,inactive
11,CCOc1cc(CC(=O)N[C@@H](CC(C)C)c2ccccc2N2CCCCC2)ccc1C(=O)O,inactive
12,CC(C)[N+]1(C)[C@@H]2CC[C@H]1CC(OC(=O)C(CO)c1ccccc1)C2 (some centres undefined),inactive
13,O=c1ccc2ccc(O)c(O)c2o1,inactive
14,CCCc1cc(=O)[nH]c(=S)[nH]1,inactive
15,Nc1ccc(S(N)(=O)=O)cc1,inactive
16,Cc1cccc(C#Cc2ccccc2)n1,inactive
17,CCc1nc(N)nc(N)c1-c1ccc(Cl)cc1,inactive

row,SMILES,outcome
1,CN1C(C(=O)Nc2ccccn2)=C(O)c2sccc2S1(=O)=O,inactive
2,O=C(O)c1cccnc1Nc1cccc(C(F)(F)F)c1,inactive
3,NS(=O)(=O)c1cc(C(=O)O)c(NCc2ccco2)cc1Cl,inactive
4,CC1Cc2ccccc2N1NC(=O)c1ccc(Cl)c(S(N)(=O)=O)c1 (centres undefined),inactive
5,NC(=NCc1ccccc1)NC(=O)c1nc(Cl)c(N)nc1N,inactive
6,COc1ccc2cc([C@H](C)C(=O)O)ccc2c1,inactive
7,COc1c2occc2cc2ccc(=O)oc12,inactive
8,O=c1c(O)c(-c2cc(O)c(O)c(O)c2)oc2cc(O)cc(O)c12,inactive
9,NNc1nncc2ccccc12,inactive
10,CCC1=C(C)CN(C(=O)NCCc2ccc(S(=O)(=O)NC(=O)NC3CCC(C)CC3)cc2)C1=O (centres undefined),inactive
11,O=c1cc(N2CCOCC2)oc2c(-c3ccccc3)cccc12,inactive
12,Nc1cc(C(Cl)=C(Cl)Cl)c(S(N)(=O)=O)cc1S(N)(=O)=O,inactive
13,CC1(C)C(=O)N(CCN2CCC(C(=O)c3ccc(F)cc3)CC2)c2ccccc21,inactive
14,O=c1c(O)c(-c2ccc(O)cc2O)oc2cc(O)cc(O)c12,inactive
15,Nc1nc(Cl)nc2c1ncn2[C@H]1C[C@H](O)[C@@H](CO)O1,inactive
16,CCCCN(CCCC)CCC(O)c1cc2c(Cl)cc(Cl)cc2c2cc(C(F)(F)F)ccc12 (centres undefined),inactive

# Assay: Cell Viability - BJ (AID 421; calls by dose curve;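 note: potency is the fitted concentration of half-maximal effect; cells exposed to compound for 40 hours at 37 °C before readout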)
# Conditions: BJ fibroblast viability, qHTS
# Method in brief: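 Luminescent ATP signal (CellTiter-Glo, 20 min at room temperature) served as the read-out of viable BJ cells after 40 hours of compound treatment. Responses were scaled between DMSO and 100 uM tamoxifen, and AC50 values were obtained by Hill modeling.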
row,SMILES,Potency [µM]
1,CC(=O)Nc1ccc(O)cc1,> 92
2,Cc1ccc(C)c(OCCCC(C)(C)C(=O)O)c1,> 92
3,c1ccc2[nH]c(-c3cscn3)nc2c1,> 92
4,CCCc1cc(=O)[nH]c(=S)[nH]1,> 92
5,Nc1ccc(S(N)(=O)=O)cc1,> 92
6,CCc1nc(N)nc(N)c1-c1ccc(Cl)cc1,> 92
7,NS(=O)(=O)c1cc(C(=O)O)c(NCc2ccco2)cc1Cl,> 92
8,COc1c2occc2cc2ccc(=O)oc12,> 92

# Assay: Cell Viability - Jurkat (AID 426;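 active = dose-dependent loss of cell ATP signal giving a full or clear fitted curve, ranked by lower potency value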;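 note: potency is the fitted concentration of half-maximal effect; cells exposed to compound for 40 hours at 37 °C before ATP read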)
# Conditions: qHTS
# Method in brief: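 Jurkat (Clone E6-1) cells, 5000/well in complete medium, exposed to compounds for 40 hr at 37C; intracellular ATP measured by CellTiter-Glo luminescence after 20 min at room temperature. AC50 from Hill fits.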
row,SMILES,Potency
1,CC(=O)Nc1ccc(O)cc1,> 92 µM
2,Cc1ccc(C)c(OCCCC(C)(C)C(=O)O)c1,> 92 µM
3,CCCc1cc(=O)[nH]c(=S)[nH]1,> 92 µM
4,Nc1ccc(S(N)(=O)=O)cc1,> 92 µM
5,CCc1nc(N)nc(N)c1-c1ccc(Cl)cc1,3.02 µM (active)
6,NS(=O)(=O)c1cc(C(=O)O)c(NCc2ccco2)cc1Cl,> 92 µM
7,COc1c2occc2cc2ccc(=O)oc12,> 92 µM

# Assay: Cell Viability - Hek293 (AID 427;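 active = compounds whose dose-response curve shows a full or clear partial loss of cell viability, called from curve shape rather than a numeric limit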;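 note: potency is the fitted concentration of half-maximal effect; cells exposed to compound for 40 hours at 37 °C before reading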)
# Conditions: qHTS
# Method in brief: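 Luminescent ATP read-out (CellTiter-Glo, 20 min RT) after 40 hr compound exposure at 37 °C in complete medium. Signal normalized to DMSO (basal) and 100 uM tamoxifen (100% inhibition); concentration-response fitted with the standard Hill equation to give AC50.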
row,SMILES,Potency
1,CC(=O)Nc1ccc(O)cc1,> 92 µM
2,Cc1ccc(C)c(OCCCC(C)(C)C(=O)O)c1,> 92 µM
3,c1ccc2[nH]c(-c3cscn3)nc2c1,> 92 µM
4,CCCc1cc(=O)[nH]c(=S)[nH]1,> 92 µM
5,Nc1ccc(S(N)(=O)=O)cc1,> 92 µM
6,CCc1nc(N)nc(N)c1-c1ccc(Cl)cc1,1.64 µM (active)
7,NS(=O)(=O)c1cc(C(=O)O)c(NCc2ccco2)cc1Cl,> 92 µM
8,COc1c2occc2cc2ccc(=O)oc12,> 92 µM

# Assay: Cell Viability - HepG2 (AID 433; calls by dose curve;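 note: potency is the fitted concentration of half-maximal effect; potency for ATP loss meaning cytotoxicity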)
# Conditions: qHTS
# Method in brief: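 Cytotoxicity read as ATP loss (CellTiter-Glo luminescence) after 40 hr compound exposure of HepG2, 1500 cells/well, 37 °C. AC50 by Hill equation; 0% set by DMSO, 100% inhibition by 100 uM tamoxifen.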
row,SMILES,Potency
1,CC(=O)Nc1ccc(O)cc1,> 92 µM
2,Cc1ccc(C)c(OCCCC(C)(C)C(=O)O)c1,> 92 µM
3,c1ccc2[nH]c(-c3cscn3)nc2c1,> 92 µM
4,CCCc1cc(=O)[nH]c(=S)[nH]1,> 92 µM
5,Nc1ccc(S(N)(=O)=O)cc1,> 92 µM
6,CCc1nc(N)nc(N)c1-c1ccc(Cl)cc1,1.05 µM (active)
7,NS(=O)(=O)c1cc(C(=O)O)c(NCc2ccco2)cc1Cl,> 92 µM
8,COc1c2occc2cc2ccc(=O)oc12,> 92 µM
